# EPAC1 agonist: Validation qHTS for agonist of cAMP-regulated guanine nucleotide exchange factor 3 (EPAC1). Potency, µM, inactives show max response, positive = active, usual class: activators. EPAC1 Rap1b BODIPY-GDP exchange, fluorescence. 16,000 compounds, 1% hits; also: nearly all actives have a fitted effect of over 70% in size
# EPAC2 ant val: Validation qHTS for antagonist of cAMP-regulated guanine nucleotide exchange factor 4 (EPAC2); Rap guanine nucleotide exchange factor 4 (Homo sapiens), Q8WZA2; EPAC2 Rap1B BODIPY-GDP exchange, fluorescence; Potency, µM (series often up to 112 µM), for the others: at the top dose activity, negative = inhibition, actives largely listed as inhibitors; 16,000 compounds, 1.7% hits; AID 1645886, 2021;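 also: 100% = activation by cAMP agonist control; nearly all actives have a fitted effect of over 40% in size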
#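 Fluorescent exchange read-out: 100 nM EPAC2 with 250 nM RAP1B–BODIPY-GDP and 50 uM GDP; BODIPY-GDP release lowers fluorescence. Read at 480/540 nm every 5 min for 30 min at room temperature; normalized to 6.5 mM cAMP.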
# An asterisk follows results filed as active; i = inactive; ? = inconclusive; ! = not active in a repeat; [ ] = dose if it differs, or a comment. An excerpt weighted towards active compounds, which were near 3.1% of everything screened. Calls follow the shape of the dose curve; as a rule, active = well fitted curve in the direction sought with a large enough effect; inconclusive = small, poorly fitted or top-dose-only effect, or another doubt; inactive = no such curve, though single readings can be large; an effect the other way counts as inactive or inconclusive. Unless noted, % is scaled to controls: 0 for no effect and ±100 for the full control effect; potency is read from the fitted curve at half-maximal effect.
SMILES,EPAC1 agonist,EPAC2 ant val
C=CC(C1=CC(=O)C(OC)=CC1=O)c1ccccc1 (stereo unspecified),17.7%,35.5µM*
COC(=O)c1c(C)[nH]c(C)c1C(=O)c1ccccc1Cc1ccccc1,4.2%,79.4µM*!
O=C(/C=C/c1ccc(O)cc1)c1ccc(O)cc1O,-4.2%,?
COc1cccc(Cn2c(=O)c(-c3ccc(Cl)cc3)nc3cnc(N4CCNCC4)nc32)c1,?,50.1µM*
COCC(=O)N1CCC2(CC1)CCN(C(=O)Nc1cccc(C#N)c1)CC2,126µM*,-21.2%
COc1ccc2[nH]cc(CCNc3nc(-c4ccccc4OC)nc4ccccc34)c2c1,?,-20.8%
CCCCCCCC(=O)CC[C@@H]1[C@@H](C/C=C\CCCC(=O)OC(C)C)[C@@H](O)C[C@H]1O,-216.4%,?
Cc1nn(-c2ccc(F)cc2)c(C)c1CNC(=O)c1ccc(-n2cc(NC(=O)c3ccoc3)cn2)cc1,-13.7%,-15.5%
CCCCCCOc1ccccc1C(N)=O,-10.1%,?
COc1cc(-c2noc(C)c2-c2ccc(N(C)C)nc2)cc(OC)c1OC,-2.3%,?
COC(=O)[C@]12CCC(C)(C)C[C@@H]1[C@@H]1C(=O)C=C3[C@@]4(C)C=C(C#N)C(=O)C(C)(C)[C@@H]4CC[C@@]3(C)[C@]1(C)CC2,14.9%,?
C[N+]1(C)[C@@H]2CC(OC(=O)[C@H](CO)c3ccccc3)C[C@H]1[C@H]1O[C@@H]12 (stereo partly specified),0.8%,-40.0%
COC(=O)c1ccc(CN2CCOc3ccc(CN4CCC(O)(c5cccnc5)CC4)cc3C2)cc1,0.4%,7.7%
O=C(CO)[C@@H](O)[C@H](O)[C@@H](O)C(=O)O,0.7%,-2.6%
COCCn1c(=O)cnc2cnc(Oc3cccc(Cl)c3)nc21,-13.7%,-9.6%
CN(Cc1ccco1)c1nc(-c2cccc(C#N)c2)nc2ccccc12,100µM*,-11.9%
CCCc1c(OCCCCc2nn[nH]n2)ccc(C(C)=O)c1O,10.4%,8.91µM*!
COc1ccccc1CNc1nc(-c2ccc(N(C)C)cc2)nc2ccccc12,?,-10.6%
CCC(=O)O[C@H]1CC[C@H]2[C@@H]3CCc4cc(O)ccc4[C@H]3CC[C@]12C,-159.6%,50.1µM*
CN1CCN(CCCN2c3ccccc3Sc3ccc(Cl)cc32)CC1,14.1%,35.5µM*!
COc1cccc(Nc2ncc3nc(-c4cccs4)c(=O)n(-c4ccccc4)c3n2)c1,112µM*,354.6%
Nc1ccc2cc3ccc(N)cc3nc2c1,100µM*,i
C[C@]12CC[C@@H]3c4ccc(O)cc4CC[C@H]3[C@@H]1CC[C@@H]2OC(=O)CCC1CCCC1,?,-6.0%
O=C1OC2(c3ccc(O)cc3Oc3cc(O)ccc32)c2ccccc21,?,41.5%
CCOC(=O)/C=C/c1ccc2oc3ccccc3c(=O)c2c1,-0.8%,-15.3%
SMILES,EPAC1 agonist,EPAC2 ant val
CCOC(=O)C(CCc1ccccc1)NC(C)C(=O)N1C(C(=O)O)CC2CCCC21 (stereo unspecified),13.0%,-9.6%
COCC(=O)Nc1cc(C(=O)N2CCN(C)C(c3ccccc3)C2)c2c(c1)nc(-c1ccncc1)n2C (stereo unspecified),-8.9%,3.4%
COc1cc(OC)c(OC)cc1CN1CCCC(n2cc(C(=O)N3CCCCC3)nn2)C1 (stereo unspecified),-23.4%,11.6%
COCCn1c(=O)c(CCc2ccccc2)nc2cnc(Nc3cccc(OC)c3)nc21,112µM*,-30.3%
O=C(O)C1=CC(=C(c2ccc(O)c(C(=O)O)c2)c2ccc(O)c(C(=O)O)c2)C=CC1=O,?,39.8µM*!
CCOc1ccc(N=C(C)Nc2ccc(OCC)cc2)cc1,?,15.2%
CCCCCCCC[N+](C)(C)CCCCCCCC,19.7%,4.2%
COC(=O)Nc1nc2ccc(C(=O)c3ccccc3)cc2[nH]1,-25.6%,-11.5%[56.6 µM]
CCCCCCCCCCCCCCCCCCOCC(COP(=O)([O-])OCC[N+](C)(C)C)OC (stereo unspecified),-23.5%,7.3%
CC(C)N1CCN(c2ccc(OC[C@H]3CO[C@](Cn4cncn4)(c4ccc(Cl)cc4Cl)O3)cc2)CC1,-3.4%,-7.5%[56.6 µM]
CCn1c(-c2ccccc2F)nc2cc(NC(C)=O)cc(C(=O)NCC3CCOCC3)c21,-16.3%,?
C#CCN1C(C)=C(C(=O)OC)C(c2cccc([N+](=O)[O-])c2)C(C(=O)OCC)=C1C (stereo unspecified),10.3%,44.7µM*
C[C@@H]1NC(=O)[C@@H](N)CNC(=O)[C@H](C2CCNC(N)=N2)NC(=O)/C(=C/NC(N)=O)NC(=O)[C@H](CNC(=O)C[C@@H](N)CCCN)NC1=O (stereo partly specified),-0.1%,1.9%[56.6 µM]

# Assay outcomes deposited in PubChem by National Center for Advancing Translational Sciences (NCATS).
